Structures are written as SMILES. Results filed as inconclusive are left out. Calls of active or inactive are those of the source. Unless noted, the call rests on the fitted dose curve.

Experiment [1] in a line: qHTS assay to identify small molecule agonists of the sonic hedgehog signaling (Shh) pathway (AID 1259368).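 Further: NIH/3T3-derived 3T3Gli1-Luc cells carrying a stable Gli1-driven firefly luciferase reporter; series mostly up to about 92 µM; nearly all actives have a fitted effect of over 15% in size.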 The method, boiled down:
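3T3Gli1-Luc (NIH/3T3 clone, stable Gli1-Luc); 4 hr pre-incubation, then cpd in DMSO 24 hr, 37 C/5% CO2; luciferase reagent 30 min RT; luminescence.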

In experiment [2] the target is Estrogen receptor beta (Homo sapiens) (UniProt Q92731). Kind of experiment: qHTS assay to identify small molecule antagonists of the estrogen receptor beta (ER-beta) signaling pathway (AID 1259378; active means well fitted inhibition curve with a large enough effect in the signal ratio in the repeat runs, not every such curve was filed as active; the % refers to the signal ratio). The method, boiled down:
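ER-beta-UAS-bla HEK293T (GripTite) cells in 2% charcoal-stripped FBS medium were preincubated 6 hr at 37C, dosed with compound, then stimulated with 1 nM E2 (final) for 16 hr; beta-lactamase reporter read by B/G FRET fluorescence after 2 hr substrate loading.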
(In general: Quantitative high-throughput screening tests each substance at several concentrations.)

A short description of experiment [3]: qHTS assay to identify small molecule agonists of the androgen receptor (AR) signaling pathway in the presence of an antagonist - cell viability counter screen (AID 1259379; active means well fitted curve in the direction sought with a large enough effect in the repeat runs; an effect the other way counts as inactive or inconclusive;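 further: MDA-kb2 human breast cancer cells carrying an MMTV luciferase reporter; series mostly up to about 92 µM; nearly all actives have a fitted effect of over 25% in size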). The method, boiled down: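 Cells: MDA-kb2 (MMTV-luc, AR and GR elements), 3,000/well, 5 hr settle. Added: nilutamide 3.0uM final, then compounds (15 conc.). Incubation: 16 hr, 37C, no CO2. Read-out: CellTiter-Fluor, 1 hr, fluorescence.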

Experiment [4] in a line: qHTS assay to identify small molecule antagonists of the estrogen receptor beta (ER-beta) signaling pathway - cell viability counter screen (AID 1259382; active means well fitted curve in the direction sought with a large enough effect in the repeat runs; an effect the other way counts as inactive or inconclusive; further: nearly all actives have a fitted effect of over 55% in size; further: potency means the concentration at half of the fitted maximal effect). The essentials: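 Cells: ER-beta-UAS-bla HEK293T, 2,000/well, 2% CS-FBS, 6 hr settle. Cpd + E2 (1nM final), 16 hr, 37C/5% CO2. Bla FRET substrate 2 hr RT, then CellTiter-Glo 30 min RT, luminescence.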
Experiment [5] has as its target Estrogen receptor (Homo sapiens) (UniProt P03372). Description: qHTS assay to identify small molecule agonists of the estrogen receptor alpha (ER-alpha) signaling pathway in the presence of an antagonist (AID 1259383). Further: top concentration of the series differs between compounds; nearly all actives have a fitted effect of over 15% in size. The method, boiled down:
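VM7Luc4E2, endog. ER-alpha + 4×ERE-luc; charcoal-stripped FBS, phenol red-free, 5 d; 24hr plating; +10.0nM ICI-182,780 (final); cpds 15 conc, 22hr, 37C/5% CO2; ONE-Glo luminescence.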

Experiment [6] is described as follows: qHTS assay to identify small molecule agonists of the estrogen receptor beta (ER-beta) signaling pathway - cell viability counter screen (AID 1259380; active means well fitted curve in the direction sought with a large enough effect in the repeat runs; an effect the other way counts as inactive or inconclusive; further: nearly all actives have a fitted effect of over 30% in size; further: potency means the concentration at half of the fitted maximal effect). The method, boiled down: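 HEK293T ER-beta-UAS-bla; 2% CS-FBS; 6 hr pre-plate, 16 hr cpd at 37C/5% CO2; LiveBLAzer read first, then CellTiter-Glo 30 min RT, luminescence.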
Experiment [7] addresses Estrogen receptor beta (Homo sapiens) (UniProt Q92731). Description: qHTS assay to identify small molecule agonists of the estrogen receptor beta (ER-beta) signaling pathway (AID 1259377; active means well fitted activation curve with a large enough effect in the signal ratio in the repeat runs, not every such curve was filed as active; the % refers to the signal ratio). The essentials: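 HEK293T ER-beta-UAS-bla; 2% charcoal-stripped FBS; cells pre-incubated 6 hr, compound 16 hr, 37C/5% CO2; LiveBLAzer B/G FRET substrate 2 h RT; fluorescence intensity read.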

The nature of experiment [8]: qHTS assay to identify small molecule agonists or antagonists of the thyroid stimulating hormone receptor (TSHR) signaling pathway - wild type cell line counter screen (AID 1259384). The essentials: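 Wild-type HEK293 cells were plated 18 h at 37 C/5% CO2, pin-dosed with compound plus Ro20-1724 medium, held 30 min at room temperature, then given cAMP-d2 and anti-cAMP-cryptate; fluorescence was read after 1 h. Fifteen concentrations, triplicate.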

Experiment [9] can be described thus: qHTS assay to identify small molecule antagonists of the sonic hedgehog signaling (Shh) pathway (AID 1259369). Further: nearly all actives have a fitted effect of over 45% in size. The essentials: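 3T3Gli1-Luc, conditioned-medium-stimulated, 24hr cpd, 37C/5% CO2; Gli1-driven firefly Luc luminescence after 30min RT with luciferase reagent. Cells plated 4hr before cpd.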
In experiment [10] the target is Androgen receptor (Homo sapiens) (UniProt P10275). Description: qHTS assay to identify small molecule agonists of the androgen receptor (AR) signaling pathway in the presence of an antagonist (AID 1259381). Further: nearly all actives have a fitted effect of over 15% in size. The essentials:
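MDA-kb2 cells, 3,000/well, rested 5hr at 37C/0% CO2 → nilutamide 3.0uM final or buffer → compounds, 15 conc. → 16hr at 37C → ONE-Glo, 30min RT → luminescence.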

Sequence of Androgen receptor (Homo sapiens) (P10275 whole entry, looked up): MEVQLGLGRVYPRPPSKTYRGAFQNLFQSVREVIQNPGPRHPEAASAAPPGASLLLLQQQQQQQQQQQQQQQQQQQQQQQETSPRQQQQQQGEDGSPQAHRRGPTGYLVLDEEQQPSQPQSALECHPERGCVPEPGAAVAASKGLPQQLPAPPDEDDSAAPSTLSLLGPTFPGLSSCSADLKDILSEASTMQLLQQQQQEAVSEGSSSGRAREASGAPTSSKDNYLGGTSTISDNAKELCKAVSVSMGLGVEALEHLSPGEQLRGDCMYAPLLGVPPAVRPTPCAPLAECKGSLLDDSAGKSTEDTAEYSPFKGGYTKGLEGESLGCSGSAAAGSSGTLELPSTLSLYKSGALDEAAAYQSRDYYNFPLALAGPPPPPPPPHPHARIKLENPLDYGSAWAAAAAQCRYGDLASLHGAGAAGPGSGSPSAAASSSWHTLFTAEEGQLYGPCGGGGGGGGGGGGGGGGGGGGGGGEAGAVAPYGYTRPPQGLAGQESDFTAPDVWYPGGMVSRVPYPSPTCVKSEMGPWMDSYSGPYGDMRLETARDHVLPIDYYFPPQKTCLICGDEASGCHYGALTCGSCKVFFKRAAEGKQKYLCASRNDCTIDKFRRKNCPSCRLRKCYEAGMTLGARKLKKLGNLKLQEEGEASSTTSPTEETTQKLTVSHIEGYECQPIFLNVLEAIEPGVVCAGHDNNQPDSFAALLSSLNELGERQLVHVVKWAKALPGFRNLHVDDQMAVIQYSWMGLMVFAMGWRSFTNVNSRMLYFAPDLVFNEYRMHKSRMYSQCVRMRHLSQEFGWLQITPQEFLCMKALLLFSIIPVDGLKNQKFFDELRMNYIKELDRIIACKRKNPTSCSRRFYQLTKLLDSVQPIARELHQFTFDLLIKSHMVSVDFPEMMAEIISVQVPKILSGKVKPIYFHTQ
Sequence of Estrogen receptor beta (Homo sapiens) (Q92731 whole entry, looked up): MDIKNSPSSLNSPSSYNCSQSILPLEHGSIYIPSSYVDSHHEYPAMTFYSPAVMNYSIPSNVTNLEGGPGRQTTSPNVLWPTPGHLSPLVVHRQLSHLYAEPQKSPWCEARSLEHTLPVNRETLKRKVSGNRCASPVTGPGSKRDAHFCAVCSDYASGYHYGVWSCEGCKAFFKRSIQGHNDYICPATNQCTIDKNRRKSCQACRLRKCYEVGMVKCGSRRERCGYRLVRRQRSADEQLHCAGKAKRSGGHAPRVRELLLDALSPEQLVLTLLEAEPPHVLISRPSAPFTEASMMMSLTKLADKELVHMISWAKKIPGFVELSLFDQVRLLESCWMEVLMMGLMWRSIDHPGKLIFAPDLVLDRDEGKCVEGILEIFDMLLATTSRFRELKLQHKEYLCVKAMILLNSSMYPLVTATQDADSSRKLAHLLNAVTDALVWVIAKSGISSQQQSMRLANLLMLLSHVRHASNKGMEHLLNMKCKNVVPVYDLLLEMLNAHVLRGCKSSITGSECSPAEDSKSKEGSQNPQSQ
Sequence of Estrogen receptor (Homo sapiens) (P03372 whole entry, looked up): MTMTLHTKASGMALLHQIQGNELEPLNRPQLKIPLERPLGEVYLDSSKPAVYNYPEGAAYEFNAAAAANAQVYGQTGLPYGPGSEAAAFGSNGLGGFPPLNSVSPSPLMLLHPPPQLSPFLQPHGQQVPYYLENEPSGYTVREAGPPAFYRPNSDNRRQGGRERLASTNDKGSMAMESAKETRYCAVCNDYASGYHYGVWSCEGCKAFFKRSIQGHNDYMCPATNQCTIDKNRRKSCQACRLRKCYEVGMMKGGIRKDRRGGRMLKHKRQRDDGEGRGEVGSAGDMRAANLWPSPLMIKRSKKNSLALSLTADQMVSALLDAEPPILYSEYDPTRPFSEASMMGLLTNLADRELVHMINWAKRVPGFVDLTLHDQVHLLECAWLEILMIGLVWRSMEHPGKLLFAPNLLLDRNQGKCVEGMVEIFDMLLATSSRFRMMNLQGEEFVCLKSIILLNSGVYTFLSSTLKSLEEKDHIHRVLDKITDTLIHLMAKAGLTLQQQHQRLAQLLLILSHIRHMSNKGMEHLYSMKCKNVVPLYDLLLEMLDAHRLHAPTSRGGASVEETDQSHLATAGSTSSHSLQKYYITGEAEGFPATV

As for `CO[C@@H]1[C@@H](O[C@@H]2O[C@H](C)[C@@H](O[C@H]3C[C@@](C)(O)[C@@H](O)[C@H](C)O3)[C@H](N(C)C)[C@H]2O)[C@@H](CC=O)C[C@@H](C)[C@@H](O[C@@H]2CC[C@H](N(C)C)[C@@H](C)O2)/C=C/C=C/C[C@@H](C)OC(=O)C[C@H]1OC(C)=O`, the Potency result in experiment [1], in experiment [2], in experiment [3], in experiment [4] and in experiment [5] was “inactive” in each case.
Turning to `COc1cc(C)c(Cc2cnc(N)nc2N)cc1OC`, the Potency entry in experiment [1], in [3], in experiment [6], in experiment [4] and in experiment [5] was “inactive” throughout.
With `CC(Cc1ccccc1)(NC(=O)CN)c1ccccc1` (stereo not drawn), the Potency result in experiment [1], in experiment [7], in [2], in experiment [3], in [4] and in experiment [5] was “inactive” in each case. Also, the molecule was classed as inactive in experiment [8].
Turning to `CC(C)(Cc1c[nH]c2ccccc12)NCC(O)COc1ccccc1C#N` (stereo not drawn), the Potency entry in experiment [1] and in [3] was “inactive” in each case. In addition, the figures for the Potency in experiment [6] and in experiment [4] were 29.8 µM (active) and 26.6 µM (active), respectively. Also, in experiment [8], the call was inactive.
With `O=C(O)c1cccnc1Nc1cccc(C(F)(F)F)c1`, the Potency entry in [1], in experiment [9], in experiment [3] and in [5] was “inactive” throughout.
Consider `Cc1ccc2ccccc2c1[N+](=O)[O-]`, for which the Potency entry in experiment [1], in experiment [7], in experiment [2], in experiment [3], in experiment [6] and in experiment [4] was “inactive” throughout. The Potency entry in [5] was “inactive”. In addition, the result in [8] was inactive.
For `COC(=O)C(C)(C)C`, the Potency result in [1], in experiment [9], in [3] and in [4] was “inactive” each time. Further, in experiment [8], the molecule was called inactive.
On to `C=CC(C)(O)CC/C=C(/C)CCC=C(C)C` (stereo not drawn), for which the Potency entry in [1], in experiment [7], in [2], in [3], in [6] and in experiment [4] was “inactive” each time.
In the case of `CCC[Si](OC)(OC)OC`, the Potency result in experiment [1], in experiment [7], in [2], in experiment [3], in [6] and in experiment [10] was “inactive” throughout. Besides, the Potency entry in experiment [4] and in [5] was “inactive” each time. The molecule was classed as inactive in [8].
`OCCCO`: the Potency result in [1], in [2], in [3], in experiment [6], in experiment [10] and in experiment [4] was “inactive” each time. In experiment [5], the Potency entry was “inactive”. Also, in [8], the call was inactive.
Consider `OCC(O)c1ccccc1` (stereo not drawn), for which the Potency result in [1], in [9], in [3] and in experiment [5] was “inactive” each time. The molecule was classed as inactive in experiment [8].
With `SCCOCCOCCS`, the Potency result in experiment [9], in [3], in experiment [4] and in [5] was “inactive” in each case.
As for `N#Cc1ccc(CC(=O)c2cccc(C(F)(F)F)c2)cc1`, the Potency result in experiment [1], in [3] and in experiment [4] was “inactive” throughout. For the same molecule, the molecule was classed as inactive in [8].
Consider `CCCC1CCOC(C)S1` (stereo not drawn), for which the Potency entry in experiment [1], in experiment [7], in experiment [2], in [3], in [6] and in [10] was “inactive” each time. For the same molecule, the Potency result in experiment [4] and in experiment [5] was “inactive” in each case. Also, the outcome in experiment [8] was inactive.
Take `Cc1nc2sccn2c(=O)c1CCN1CCC(=C(c2ccc(F)cc2)c2ccc(F)cc2)CC1`: the Potency entry in experiment [1], in [7], in experiment [3] and in [5] was “inactive” throughout. The Potency in [6] was 13.3 µM (active). The outcome in [8] was inactive.
Turning to `CCOc1ccc(NC(C)=O)cc1N`, the Potency entry in [1], in [7], in [2], in experiment [3], in experiment [6] and in experiment [10] was “inactive” throughout. The Potency result in experiment [5] is “inactive”. The molecule was called inactive in [8].
With `C[C@]12CCC(=O)C=C1[C@@H]1C[C@@H]1[C@H]1[C@@H]3[C@@H]4C[C@@H]4[C@@]4(CCC(=O)O4)[C@@]3(C)CC[C@@H]12`, the Potency result in experiment [1] and in experiment [3] was “inactive” each time.
For `COc1ccc(C(=O)Nc2ccccc2)cc1[N+](=O)[O-]`, the Potency entry in experiment [1], in experiment [3], in experiment [4] and in [5] was “inactive” in each case. Also, the Potency in experiment [6] is 30.9 µM (active).
As for `CCCCCCC/C=C/C=O`, the Potency result in experiment [1], in experiment [3], in [6], in experiment [4] and in experiment [5] was “inactive” throughout. In addition, the call in experiment [8] was inactive.
Consider `CCOCCn1c(N2CCCN(C)CC2)nc2ccccc21`, for which the Potency result in experiment [1], in experiment [7], in experiment [2], in experiment [3], in experiment [6] and in experiment [10] was “inactive” throughout. In addition, in experiment [4], the Potency entry was “inactive”.

These data come from PubChem BioAssay (Tox21).
